# Data published in PubChem BioAssay (NCI).
# About 83,000 compounds went through this panel and 20% of them were active in at least one assay; those are over-represented in the sample as a whole.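 Testing used 96-well plates and a 48-hour single-concentration exposure. Example: -40 means 40% of the starting cells died.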 A number with no mark means an inactive call. Calls of active or inactive are those of the source. How the source made its calls: active means growth percent below 10; inactive means the rest.
# System: HL-60(TB) leukemia
# Assay: NCI-60 one-dose screen, 48 h (100 = growth as untreated, 0 = no growth, -100 = all killed)
# Settings: 10 µM unless noted
row,Compound,growth
1,Cn1c(C(N)=O)cc2c1-c1nc(NC3CCCCC3)ncc1CCC2,105%
2,O=C(O)c1cn(C2CC2)c2cc(N3CCN(Cc4ccc5ccccc5c4O)CC3)c(F)cc2c1=O,69.7%
3,CN[C@@H](CCCNC(N)=NC/C=C(/C)CCC=C(C)C)C(=O)N(C)[C@@H](CCCNC(N)=NCC=C(C)C)C(=O)N[C@H](C)[C@H](OS(=O)(=O)O)c1ccc(OS(=O)(=O)O)c(COS(=O)(=O)O)c1,83.5%
4,Clc1ccc(Sc2nc(NC3CC3)nc(Sc3ccc(Cl)cc3)n2)cc1,60.9%
5,Oc1c(C(Nc2ccccc2Br)c2ccccc2)ccc2cccnc12 (stereo not given),-17.8% (active)
6,CCN(CC)c1ccc(C(=N)c2ccc(N(C)C)cc2)cc1,11.1%
7,S=c1[nH]ccn1-c1c(Cl)cccc1Cl,93.5%
8,COc1cc(CCC[P+](c2ccccc2)(c2ccccc2)c2ccccc2)cc2c1OCO2,10.3%
9,CCCCCCCCCCCCNC(=S)N/N=C/c1ccc(Cl)c(Cl)c1,116%
10,COc1cc(C2C3=C(COC3=O)N(CCO)c3cc4c(cc32)OCCO4)cc(OC)c1O (stereo not given),-9% (active)
11,COc1cccc(C(=O)NNc2nc(Cl)nc(N3CCN(C(c4ccccc4)c4ccccc4)CC3)n2)c1,0.787% (active)
12,N#C/C(=C1C=C/C(=N/O)C(Br)=C/1)c1ccccc1,-20.5% (active)
13,N#Cc1c2c(c(N)[nH]c1=O)C(=O)NC2(O)c1ccccc1 (stereo not given),93.8%
14,C=C(CNCCO)[C@@H]1CC[C@]2(CO)CC[C@]3(C)[C@H](CC[C@@H]4[C@@]5(C)CCC(N)C(C)(C)[C@@H]5CC[C@]43C)[C@@H]12 (stereo not given in full),32.4%
15,CC[C@]1(O)C[C@@H]2CN(CCc3c([nH]c4ccccc34)[C@@](C(=O)OC)(c3cc4c(cc3OC)N(C)[C@H]3[C@@](O)(C(=O)OC)[C@H](OC(C)=O)[C@]5(CC)C=CCN6CC[C@]43[C@@H]65)C2)C1,-7.59% (active)
16,O=c1oc2ccc(F)cc2c(=O)n1-c1ccc(F)cc1F,16.7%
17,CCCCCCCCCCCCCCCCCCNC(=O)[C@H]1CSC(c2ccc(F)c(OC)c2)N1 (stereo not given in full),-68% (active)
18,COc1ccc(OC)c(-c2ccc(-c3ccccc3N)c3[nH]c4ccccc4c23)c1,93.4%
19,Cc1ccc2c(c1)C(C)Cc1c(ncnc1-n1cnc3ccccc31)N2C (stereo not given),-19.1% (active)
20,COc1ccc(/C=C(/C2=NCCN2)n2ccc3ccccc32)cc1,92%

row,Compound,growth
1,Cc1c2cc[nH]c(=O)c2c(C)c2c1[nH]c1ccc(OC(=O)c3ccccc3)cc12,51.3%
2,CN1C(=O)CNC(=O)[C@H](NC(=O)c2nc3ccccc3cc2O)CSSC[C@H]1C(=O)NCCc1nc2ccccc2cc1O,-36.8% (active)
3,Cn1nc(C(F)(F)F)cc1-c1c[nH]c(OCc2ccc(Cl)cc2)c(-c2ccc(Cl)c(C(F)(F)F)c2)c1=O,-28% (active)
4,CCCCCCCCN(CCCCCCCC)CC(O)c1ccc(Cl)c(C)c1Cl (stereo not given),106%
5,Oc1ccc(-c2[nH]c3ccccc3c2-c2nc3ccccc3o2)cc1,80.8%
6,CC1=NC(=S)NC(c2ccccc2)/C1=C1/CC(c2ccccc2O)NN1 (stereo not given),97.2%
7,c1ccc(-c2nc3ccccc3s2)cc1,99.5%
8,Cc1c(CC(=S)N2CCOCC2)nnn1-c1cccc(C(F)(F)F)c1,100%
9,COC(=O)c1c(C)[nH]c(/C=C2\N=C(c3ccc[nH]3)C=C2OC)c1C,4.25% (active)
10,CCCCCCCCCCCC[n+]1c(C)cc(N)c2ccccc21,-44.4% (active)
11,Oc1c(-c2cc(C(F)(F)F)[nH]n2)cc(Cl)c(OCc2ccc(Cl)cc2)c1-c1ccc(Cl)c(C(F)(F)F)c1,-10.8% (active)
12,C[C@H](NC(=O)[C@@H]1CSSC[C@@H](NC(=O)c2nc3ccccc3cc2O)C(=O)NCC(=O)N1C)c1ccccc1,-27.6% (active)
13,COc1cccc(C2C(C#N)=C(N)Oc3c2ccc2ccccc32)c1 (stereo not given),-30.3% (active)
14,O=C(/C(Cl)=N/O)c1ccc(-c2ccccc2)cc1,69.2%
15,Cc1ccc(S(=O)(=O)Nc2cccc3[nH]c(C(F)(F)F)nc23)cc1,0.648% (active)
16,N#Cc1nc(-c2ccc(F)cc2)oc1S(=O)(=O)N1CCOCC1,16%
17,CC1C2CCC(C2)C1COCCOCCO (stereo not given),108%
18,CCOC(=O)n1cc(-c2nonc2-c2cn(C)c3ccc(OC)cc23)c2cc(F)ccc21,99.7%
19,S=C(NCc1ccccc1)N1CCC(CCCC2CCN(C(=S)NCc3ccccc3)CC2)CC1,89.7%
20,CCOC(=O)Nc1cc(-c2ccc(C)c(NS(C)(=O)=O)c2)nn2c(C)nnc12,10.8%
